Assay results as given in PubChem BioAssay (NCATS).
Where “and” joins values, the source holds several entries; their conditions need not be identical. Identical values can stand only once. Records with an inconclusive call do not appear. Entries that show only a call come without a potency. Calls of active or inactive are those of the source. The call rests on the fitted dose curve; in most records, active means well fitted inhibition curve with a large enough effect; inconclusive means small, poorly fitted or top-dose-only effect; inactive means flat fitted curve, though single readings scatter.
Potency means the concentration at half of the fitted maximal effect.

Experiment: Primary qHTS for inhibitors of nuclear receptor binding SET domain protein 2 (NSD2) in an isogenic RCH-ACV NSD2 p.E1099K mutant (9B) (AID 1645876); further: nearly all actives have a fitted effect of over 70% in size
Details: RCH-ACV (leukaemia line) NSD2 E1099K (9B) viability, CellTiter-Glo, 72 h; series mostly up to 44.9 µM
In the case of `CN[C@@H]1[C@@H](O)[C@@H](O[C@@H]2[C@@H](O)[C@H](O[C@H]3O[C@H](CN)[C@@H](O)[C@H](O)[C@H]3O)[C@@H](N)C[C@H]2NC(=O)C(O)CN)OC[C@]1(C)O` (stereo not given in full), the Potency was “inactive”.
With `CC(=O)Nc1ccc(NC(=S)NC(=O)c2ccc(C(C)(C)C)cc2)cc1` the Potency was 1.83 µM (active).
With `CC[C@H](CC[C@@H](C)[C@H]1CC[C@H]2[C@@H]3CC=C4C[C@@H](O)CC[C@]4(C)[C@H]3CC[C@]12C)C(C)C` the Potency was “inactive”.
In the case of `O=C(O)CCC(=O)c1ccc(-c2ccccc2)cc1`, the Potency was “inactive”.
With `CC(=O)NCCCS(=O)(=O)O` the Potency was “inactive”.
In the case of `CNC(=O)[C@H](Cc1c[nH]c2ccccc12)NC(=O)[C@@H](CC(=O)NO)CC(C)C`, the Potency was “inactive”.
In the case of `CC(C)Cc1ccc([C@@H](C)C(=O)NS(C)(=O)=O)cc1`, the Potency was “inactive”.
With `CCCCC[C@H](O)/C=C/[C@H]1[C@H](O)CC(=O)[C@@H]1CCCCCCC(=O)O` the Potency was 0.0661 µM (active).
In the case of `COc1ccc([C@@H]2CC(=O)c3c(O)cc(O[C@@H]4O[C@H](CO[C@@H]5O[C@@H](C)[C@H](O)[C@@H](O)[C@H]5O)[C@@H](O)[C@H](O)[C@H]4O)cc3O2)cc1O`, the Potency was “inactive”.
In the case of `C[C@H]1O[C@@H](O[C@H]2[C@@H](O)C[C@H](O[C@H]3[C@@H](O)C[C@H](O[C@H]4CC[C@@]5(C)[C@H](CC[C@@H]6[C@@H]5C[C@@H](O)[C@]5(C)[C@@H](C7=CC(=O)OC7)CC[C@]65O)C4)O[C@@H]3C)O[C@@H]2C)C[C@H](O)[C@@H]1O`, the Potency was 40.9 nM (active) and 66.1 nM (active).
